Molecules are shown by their SMILES. Records with an inconclusive call do not appear. Calls of active or inactive are those of the source. Calls come from the whole dose curve; as a rule, active = well fitted inhibition curve with a large enough effect in the signal ratio in the repeat runs (not every such curve was filed as active); inconclusive = weak or mixed curves, or effect the other way; inactive = flat fitted curve, though single readings scatter; the % refers to the signal ratio.
% is set by controls: 0 for no effect and ±100 for the full control effect; potency is the fitted concentration of half-maximal effect.

A short description of the assay: cAMP Responsive Elements (CRE) small molecule antagonists, cell-based qHTS assay (AID 1963591). The following applies: CRE-bla HEK293T, beta-lactamase FRET ratio; series mostly up to 92.4 µM; activity change, negative = inhibition: at the top concentration. The text has this: U.S. Tox21 Program National Center for Advancing Translational Sciences [NCATS] Division of Preclinical Innovation [DPI] U.S. Environmental Protection Agency [EPA] National Institutes of Environmental Health Sciences [NIEHS] National Toxicology Program [NTP] U.S. Food and Drug Administration [FDA] Tox21 Assay Overview: CREB (cyclic-AMP Responsive Element Binding Protein) is a cellular transcription factor. It binds to certain DNA sequences called cAMP Responsive Elements (CRE) and regulates the transcription of the genes. […] This cell line can be used to find agonists/antagonists of the cyclic AMP signaling pathway. The activation of the report gene under culture conditions can be detected by fluorescence intensity. This cell line has been used to screen the Tox21 10K compound library to […].
Tox21 Assay Protocol Summary: CRE-bla Hek 293T cells were suspended in assay medium (DMEM containing 10% dialyzed FBS, 0.1 mM NEAA, 1 mM sodium pyruvate and 25 mM HEPES) and dispensed at 2,000 cells/4 uL /well into 1536-well black wall/clear bottom plates using a Multidrop Combi (ThermoFisher Scientific, Waltham, MA) dispenser. After the assay plates were incubated at 37 C/5% CO2 for 18 hrs, 23 nL of compounds dissolved in DMSO, positive controls or DMSO only was transferred to the assay plate by a pintool workstation (Kalypsys, San Diego, CA), followed by addition of 1 […] uL of 1.25uM NKH477 (0.25 uM as final concentration) in assay medium using a Flying Reagent Dispenser (Aurora Discovery, San Diego, CA). The plates were incubated at 37 C and 5% CO2 for 3 hrs. Then 1 uL of LiveBLAzer B/G FRET substrate (Invitrogen, Carlsbad, CA) was added to each well using Bioraptr Flying Reagent Dispenser (FRD, Aurora Discovery, San Diego, CA). The plates were incubated at room temperature for 2 h.
For orientation: In qHTS, concentration-response curves come from the screen itself.
Regarding `C/C(=C\c1ccc(C(=O)O)cc1)c1ccc2c(c1)C(C)(C)CCC2(C)C`, the “activity change, negative = inhibition” value is 4.34% [at 42.4 µM] (inactive).

On to `CN(C)CCN(C)CCO`, for which the “activity change, negative = inhibition” value is -2.59% (inactive). The same measure, in the same setting: under `Cc1[nH]cnc1C[C@H]1CCc2c(C)c3ccccc3n2C1=O` stands 19% (inactive).

In the case of `Nc1nc(-c2ccccc2)cs1`, the “activity change, negative = inhibition” value was 0.984% (inactive). As for `CC(C)(O)c1ccc(C(C)(C)O)cc1`, the “activity change, negative = inhibition” value was -0.287% (inactive). On the same count and under the same terms, the figure for `COc1cc(Nc2c(C#N)cnc3cc(OCCCN4CCN(C)CC4)c(OC)cc23)c(Cl)cc1Cl` is -12.8% [at 42.4 µM] (inactive); for `CC(C)(C)c1ccc(C(O)CCCN2CCC(C(O)(c3ccccc3)c3ccccc3)CC2)cc1` (stereo not given) it is -0.114% [at 42.4 µM] (inactive). On the same count and under the same terms, the figure for `NC[C@H]1O[C@H](O[C@H]2[C@H](O)[C@@H](O[C@H]3O[C@H](CO)[C@@H](O)[C@H](N)[C@H]3O)[C@H](N)C[C@@H]2N)[C@H](O)[C@@H](O)[C@@H]1O` is -1.06% [at 8.39 µM] (inactive). As to `CCCC(=O)Nc1ccc(OCC(O)CNC(C)C)c(C(C)=O)c1` (stereo not given), the “activity change, negative = inhibition” value is -10.9% [at 42.4 µM] (inactive).

With `COc1cc(S(=O)(=O)Nc2ccccc2)c(OC)cc1N`, the “activity change, negative = inhibition” value is -9.7% (inactive). On the same count and under the same terms, under `CO[C@@]12[C@H](COC(N)=O)C3=C(C(=O)C(C)=C(N)C3=O)N1C[C@@H]1N[C@@H]12` stands 16.9% [at 42.4 µM] (inactive). Turning to `COCCc1ccc(OCC2CO2)cc1` (stereo not given), the “activity change, negative = inhibition” value is 3.53% [at 42.4 µM] (inactive). Still for that read-out and setting: the figure for `COC(=O)c1ccc(C(=O)O)cc1` is 7.34% (inactive); for `CCCCCc1ccc(O)cc1` it is -65.3% (inactive); for `CN(C)c1ccc(C2(c3ccc(N(C)C)cc3)OC(=O)c3cc(N(C)C)ccc32)cc1` it is -0.172% (inactive). `CCC(C)OC(C)CC` (stereo not given): the “activity change, negative = inhibition” value was 6.05% (inactive). The same measure, in the same setting: under `CCN(CC)c1ccc(C(=C2C=CC(=[N+](CC)CC)C=C2)c2cc(S(=O)(=O)O)ccc2S(=O)(=O)[O-])cc1` stands 0.817% [at 42.4 µM] (inactive); under `Cc1cc(-c2ccc(N=Nc3cc(S(=O)(=O)O)c4ccccc4c3N)c(C)c2)ccc1N=Nc1cc(S(=O)(=O)O)c2ccccc2c1N`, -22.3% (inactive); under `CCCCCCCCCCCCSCCOCCO`, -0.856% [at 42.4 µM] (inactive).

Turning to `C[C@@H]1CC[C@H]2C(C)(C)[C@H]3C[C@@]12CC[C@@]3(C)O`, the “activity change, negative = inhibition” value was 4.9% (inactive). Same read-out and setting: under `CC(C)(C)c1ccc(OC(=O)c2ccccc2O)cc1` stands -0.211% (inactive); under `Oc1ccc(CCNCCCCCCNCCc2ccccc2)cc1O`, 5.32% [at 42.4 µM] (inactive); under `CCCCCCCCCCCCCOC(=O)CCSCCC(=O)OCCCCCCCCCCCCC`, -14% [at 18.9 µM] (inactive). Take `CCCCCCCCCCCCCCOS(=O)(=O)O`: the “activity change, negative = inhibition” value is -11.4% (inactive). Same read-out and setting: the figure for `N#Cc1ccccc1O` is -6.63% (inactive); for `NCCNC(=O)c1ccc(Cl)cn1` it is -1.63% [at 42.4 µM] (inactive). Regarding `CCC(C)(CN(C)C)OC(=O)c1ccccc1` (stereo not given), the “activity change, negative = inhibition” value is -2.48% [at 42.4 µM] (inactive). Still for that read-out and setting: the figure for `O=S(=O)(O)c1cc(O)ccc1O` is -0.565% (inactive); for `N[C@@H](Cc1ccc(O)cc1)C(=O)O` it is 0.559% [at 8.39 µM] (inactive); for `CCOC(=O)OC(C)OC(=O)[C@@H]1N2C(=O)[C@@H](NC(=O)[C@H](N)c3ccccc3)[C@H]2SC1(C)C` (stereo not given in full) it is 6% [at 42.4 µM] (inactive). On the same count and under the same terms, the figure for `CCN(C)C(=O)Oc1cccc([C@H](C)N(C)C)c1` is -12.9% [at 42.4 µM] (inactive). On the same count and under the same terms, the figure for `CCOC(=O)C1=NN(c2ccccc2)C(=O)C1` is 10.7% (inactive); for `OCCN1CCN(CCCN2c3ccccc3Sc3ccc(C(F)(F)F)cc32)CC1` it is 0.884% [at 42.4 µM] (inactive). `O=C1c2ccccc2C(=O)N1SC1CCCCC1`: the “activity change, negative = inhibition” value was -8.27% (inactive). The same measure, in the same setting: under `C1C2OC2C2C1C1CC2C2OC12` (stereo not given) stands 0.339% (inactive); under `CC(C)(C)c1ccc(-c2ccc(C(C)(C)C)cc2)cc1`, 1.06% (inactive). Same read-out and setting: under `CN1C[C@H]2c3ccccc3Oc3ccc(Cl)cc3[C@@H]2C1` stands 4.66% [at 42.4 µM] (inactive); under `CCCC1CCOC(C)S1` (stereo not given), -3.31% (inactive); under `Cn1c(N)nc2nc[nH]c2c1=O`, -5.09% (inactive). Regarding `CC(C)C[C@H](NC(=O)[C@H](Cc1ccccc1)NC(=O)c1cnccn1)B(O)O`, the Potency was 944 nM (active).
